# Where “and” joins values, the source holds several entries; their conditions need not be identical. Equal values may be shown once. Where a name gives a salt, the structure may show the parent alone. In all, about 5,800 compounds went through this assay and about 620 (11%) showed activity. For the sample, actives were picked, then their nearest neighbours and some compounds at random. A number with no mark means an inactive call.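 Rule for the calls: active = score above a cut-off or among the top three wells of a plate; in these data no inactive exceeds 0.85.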
# Test system: primary human hepatic stellate cells (donor 1)
# Test: scaled lipid accumulation score (0 = DMSO-like, 1 = nortriptyline-like); higher = stronger HSC inactivation (lipid re-accumulation), active = hit call of the paper
# Settings: 48 h
# [1] = library stock concentration: 4.9 mM
# [2] = library stock concentration: 10 mM
# [3] = library stock concentration: 1 mM
# [4] = library stock concentration: 3.33 mM
smiles,measurement,setting,value
CN1CCN(CCCN2c3ccccc3Sc3ccc(C(F)(F)F)cc32)CC1 [Trifluoperazine],scaled lipid accumulation score,[1],0.434
CN1CCN(CCCN2c3ccccc3Sc3ccc(C(F)(F)F)cc32)CC1 [Trifluoperazine dihydrochloride],scaled lipid accumulation score,,0.393
CN1CCN(CCCN2c3ccccc3Sc3ccc(C(F)(F)F)cc32)CC1.Cl.Cl [Trifluoperazine],scaled lipid accumulation score,library stock concentration: 10.4 mM,0.892 (active)
CCSc1ccc2c(c1)N(CCCN1CCN(C)CC1)c1ccccc1S2 [Thiethylperazine malate],scaled lipid accumulation score,,0.362
CN1CCN(CCCN2c3ccccc3Sc3ccc(C(F)(F)F)cc32)CC1.Cl.Cl [Trifluoperazine dihydrochloride],scaled lipid accumulation score,[2],0.914 (active)
CN1CCN(CCCN2c3ccccc3Sc3ccc(C(F)(F)F)cc32)CC1 [Trifluoperazine hydrochloride],scaled lipid accumulation score,[2],0.396
O=C(O)CCC/C=C\C[C@@H]1[C@@H](/C=C/[C@@H](O)COc2cccc(C(F)(F)F)c2)[C@H](O)C[C@@H]1O [Fluprostenol],scaled lipid accumulation score,[3],0.005 and ≤ -0.021
Cn1c(=O)cc(N2CCC[C@@H](N)C2)n(Cc2cc(F)ccc2C#N)c1=O [Trelagliptin],scaled lipid accumulation score,[4],≤ -0.009
same,scaled lipid accumulation score,[2],≤ 0
O=C(O)CCC/C=C\C[C@H]1C(=O)C=C[C@@H]1/C=C/[C@@H](O)CCc1ccccc1 [17-phenyl trinor Prostaglandin A2],scaled lipid accumulation score,[3],≤ 0
Cc1cc([N+](=O)[O-])ccc1NS(=O)(=O)c1cc(Cl)ccc1Cl,scaled lipid accumulation score,[4],≤ -0.009
same,scaled lipid accumulation score,[2],0.147
Nc1nc2c(cnn2CCc2ccccc2)c2nc(-c3ccco3)nn12,scaled lipid accumulation score,[2],0.583
CCCCC[C@@](C)(O)/C=C/[C@H]1[C@H](O)CC(=O)[C@@H]1C/C=C\CCCC(=O)O [15(R)-15-methyl Prostaglandin E2],scaled lipid accumulation score,[3],≤ 0
CCCCC/C=C\C/C=C\C/C=C\C/C=C\CCCC(=O)O[C@@H](CO)COCCCCCCCCCCCCCCCC [1-Hexadecyl-2-arachidonoyl-glycerol],scaled lipid accumulation score,[3],0.044
CC(C)Oc1ccc(C(=O)N[C@H](CNC(=O)CN(C)C)Cc2ccc(-c3cn4cccc([C@H](C)O)c4n3)cc2)cc1Cl [listing 1 of 2 here],scaled lipid accumulation score,[2],0.882 (active)
CC(C)Oc1ccc(C(=O)N[C@H](CNC(=O)CN(C)C)Cc2ccc(-c3cn4cccc([C@H](C)O)c4n3)cc2)cc1Cl [listing 2 of 2 here],scaled lipid accumulation score,[4],0.464
CCCCCCCC/C=C\CCCCCCCC(=O)N[C@H](CO)Cc1ccc(O)cc1,scaled lipid accumulation score,[3],≤ 0
COCCOc1cc2ncnc(Cl)c2cc1OCCOC,scaled lipid accumulation score,[2],≤ 0
CSc1ccc2c(c1)N(CCC1CCCCN1C)c1ccccc1S2 (stereo unspecified) [Thioridazine hydrochloride],scaled lipid accumulation score,,0.711
same,scaled lipid accumulation score,[1],0.586
same,scaled lipid accumulation score,[2],0.072 and 0.283
CN1[C@@H](CC(=O)c2ccccc2)CCC[C@H]1C[C@H](O)c1ccccc1 [Lobeline alpha (-) hydrochoride],scaled lipid accumulation score,,0.216
CN1[C@@H](CC(=O)c2ccccc2)CCC[C@H]1C[C@H](O)c1ccccc1 [alpha-Lobeline hydrochloride],scaled lipid accumulation score,[2],0.493
O=C(O)COCCN1CCN([C@H](c2ccccc2)c2ccc(Cl)cc2)CC1,scaled lipid accumulation score,[2],≤ 0
O=C(O)COCCN1CCN(C(c2ccccc2)c2ccc(Cl)cc2)CC1 (stereo unspecified) [Cetirizine hydrochloride],scaled lipid accumulation score,[2],≤ -0.027
CN(C)C(=O)C(CCN1CCC(O)(c2ccc(Cl)cc2)CC1)(c1ccccc1)c1ccccc1 [Loperamide HCl],scaled lipid accumulation score,[4],0.485
same,scaled lipid accumulation score,[2],0.611
CN1[C@@H](CC(=O)c2ccccc2)CCC[C@H]1C[C@H](O)c1ccccc1 [Lobeline hydrochloride],scaled lipid accumulation score,[2],≤ 0 and 0.256
O=C(O)COCCN1CCN(C(c2ccccc2)c2ccc(Cl)cc2)CC1 (stereo unspecified) [Cetirizine],scaled lipid accumulation score,[2],≤ 0
CN1CCCC1CCOC(C)(c1ccccc1)c1ccc(Cl)cc1.O=C(O)/C=C/C(=O)O (stereo unspecified) [Clemastine fumarate],scaled lipid accumulation score,[2],0.942 (active)
O=C(O)COCCN1CCN(C(c2ccccc2)c2ccc(Cl)cc2)CC1 (stereo unspecified) [Cetirizine dihydrochloride],scaled lipid accumulation score,,0.024
same,scaled lipid accumulation score,[2],0.244 and ≤ -0.001
CN1[C@@H](CC(=O)c2ccccc2)CCC[C@H]1C[C@H](O)c1ccccc1,scaled lipid accumulation score,[2],≤ 0
CN1CCC[C@@H]1CCO[C@](C)(c1ccccc1)c1ccc(Cl)cc1 [Clemastine Fumarate],scaled lipid accumulation score,[4],0.249
same,scaled lipid accumulation score,[2],0.819
CN1[C@@H](CC(=O)c2ccccc2)CCC[C@H]1C[C@H](O)c1ccccc1 [Lobeline],scaled lipid accumulation score,library stock concentration: 5.9 mM,≤ -0.006
CN1CCC[C@@H]1CCO[C@](C)(c1ccccc1)c1ccc(Cl)cc1 [Clemastine fumarate] [listing 1 of 2 here],scaled lipid accumulation score,,0.619
CN(C)C(=O)C(CCN1CCC(O)(c2ccc(Cl)cc2)CC1)(c1ccccc1)c1ccccc1 [Loperamide hydrochloride],scaled lipid accumulation score,,0.682
same,scaled lipid accumulation score,[2],0.699 and 0.787
CN1CCC[C@@H]1CCO[C@](C)(c1ccccc1)c1ccc(Cl)cc1 [Clemastine],scaled lipid accumulation score,[2],0.362
O=C(O)COCCN1CCN(C(c2ccccc2)c2ccc(Cl)cc2)CC1 (stereo unspecified) [Cetirizine DiHCl],scaled lipid accumulation score,[4],≤ 0
same,scaled lipid accumulation score,[2],≤ 0
CSc1ccc2c(c1)N(CCC1CCCCN1C)c1ccccc1S2 (stereo unspecified) [Thioridazine HCl],scaled lipid accumulation score,library stock concentration: 5.4 mM,0.47
CN1CCC[C@@H]1CCO[C@](C)(c1ccccc1)c1ccc(Cl)cc1.O=C(O)/C=C/C(=O)O [Clemastine fumarate],scaled lipid accumulation score,[2],0.861 (active)
CN1CCC[C@@H]1CCO[C@](C)(c1ccccc1)c1ccc(Cl)cc1 [Clemastine fumarate] [listing 2 of 2 here],scaled lipid accumulation score,library stock concentration: 5.8 mM,0.885 (active)
